Data taken from PubChem BioAssay AID1159580 (chemical genetic matrix, 2015).
Among all 5,500 compounds or so, about 2,000 (36%) were called active. Not shown: some 18% with an inconclusive outcome. No stated cut-off is given here; in the data, active means normalized growth mostly below about 0.91 (no sharp cut-off); inconclusive means no clear call, values can overlap the other calls; inactive means mostly above about 0.92. The list shows a part of the results.

Assay: chemical genetic growth profiling, strain panel (AID 1159580);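 further: tested at 20 µM; growth read once vehicle control cultures reached saturation at 30 °C; 1 = growth at the plate median or of vehicle wells; lower values mean less growth of the strain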
Conditions: growth OD

Measured: normalized growth

CC(=O)NO
inactive: S. cerevisiae deletion strains, locus YJL187C, strain SWE1, hits give low values 0.992 | S. cerevisiae deletion strains, locus YJR043C, strain POL32, hits give low values 1.07 | S. cerevisiae deletion strains, locus YJR066W, strain TOR1, hits give low values 0.993 | S. cerevisiae deletion strains, locus YKL009W, strain mrt4, hits give low values 0.989 | S. cerevisiae deletion strains, locus YKL068W, hits give low values 0.995 | S. cerevisiae deletion strains, locus YKL085W, strain MDH1 (second series), hits give low values 0.994 | S. cerevisiae deletion strains, locus YKL085W, strain MDH1, hits give low values 0.994 | S. cerevisiae deletion strains, locus YKL160W, strain elf1, hits give low values 0.961 | S. cerevisiae deletion strains, locus YKL190W, strain CNB1, hits give low values 1 | S. cerevisiae deletion strains, locus YKR001C, strain vps1, hits give low values 1.02 | S. cerevisiae deletion strains, locus YKR026C, strain gcn3, hits give low values 0.98 | S. cerevisiae deletion strains, locus YKR091W, strain srl3, hits give low values 0.985 | S. cerevisiae deletion strains, locus YLL001W, strain dnm1, hits give low values 0.922 | S. cerevisiae deletion strains, locus YLL026W, hits give low values 0.988 | S. cerevisiae deletion strains, locus YLL041C, strain sdh2, hits give low values 0.988 | S. cerevisiae deletion strains, locus YLR027C, strain aat2, hits give low values 0.981 | S. cerevisiae deletion strains, locus YLR039C, strain RIC1, hits give low values 0.711 | S. cerevisiae deletion strains, locus YLR058C, strain SHM2, hits give low values 0.988 | S. cerevisiae deletion strains, locus YLR102C, strain apc9, hits give low values 0.996 | S. cerevisiae deletion strains, locus YLR113W, strain HOG1, hits give low values 0.973 | S. cerevisiae deletion strains, locus YLR221C, strain rsa3, hits give low values 0.922 | S. cerevisiae deletion strains, locus YLR258W, strain gsy2, hits give low values 0.964 | S. cerevisiae deletion strains, locus YLR262C, strain YPT6 (second series), hits give low values 0.986 | S. cerevisiae deletion strains, locus YLR262C, strain YPT6, hits give low values 0.746 | S. cerevisiae deletion strains, locus YLR268W, strain sec22, hits give low values 0.965 | S. cerevisiae deletion strains, locus YLR320W, strain mms22, hits give low values 0.892 | S. cerevisiae deletion strains, locus YLR330W, strain CHS5, hits give low values 0.996 | S. cerevisiae deletion strains, locus YLR342W, strain FKS1 (second series), hits give low values 0.901 | S. cerevisiae deletion strains, locus YLR342W, strain FKS1, hits give low values 0.98 | S. cerevisiae deletion strains, locus YLR357W, strain rsc2, hits give low values 0.971 | S. cerevisiae deletion strains, locus YLR370C, strain arc18, hits give low values 0.949 | S. cerevisiae deletion strains, locus YLR371W, strain rom2, hits give low values 0.987 | S. cerevisiae deletion strains, locus YLR384C, strain iki3, hits give low values 0.983 | S. cerevisiae deletion strains, locus YLR418C, strain cdc73, hits give low values 0.851 | S. cerevisiae deletion strains, locus YML016C, strain PPZ1, hits give low values 0.993 | S. cerevisiae deletion strains, locus YML032C, strain rad52, hits give low values 0.951 | S. cerevisiae deletion strains, locus YML120C, strain ndi1, hits give low values 0.948 | S. cerevisiae deletion strains, locus YML124C, strain tub3, hits give low values 0.995 | S. cerevisiae deletion strains, locus YMR058W, strain fet3, hits give low values 0.988 | S. cerevisiae deletion strains, locus YMR078C, strain ctf18, hits give low values 0.991 | S. cerevisiae deletion strains, locus YMR125W, strain sto1, hits give low values 0.963 | S. cerevisiae deletion strains, locus YMR129W, hits give low values 0.99 | S. cerevisiae deletion strains, locus YMR205C, strain PFK2, hits give low values 0.951 | S. cerevisiae deletion strains, locus YMR223W, strain ubp8, hits give low values 0.968 | S. cerevisiae deletion strains, locus YMR231W, strain pep5, hits give low values 0.987 | S. cerevisiae deletion strains, locus YMR307W, strain GAS1, hits give low values 1.17 | S. cerevisiae deletion strains, locus YNL067W, strain RPL9B, hits give low values 0.949 | S. cerevisiae deletion strains, locus YNL071W, strain lat1, hits give low values 0.976 | S. cerevisiae deletion strains, locus YNL183C, strain NPR1, hits give low values 0.968 | S. cerevisiae deletion strains, locus YNL209W, strain ssb2, hits give low values 0.985 | S. cerevisiae deletion strains, locus YNL233W, strain BNI4, hits give low values 0.939 | S. cerevisiae deletion strains, locus YNL248C, strain rpa49, hits give low values 0.956 | S. cerevisiae deletion strains, locus YNL250W, strain rad50, hits give low values 0.976 | S. cerevisiae deletion strains, locus YNL271C, strain bni1, hits give low values 0.984 | S. cerevisiae deletion strains, locus YNL298W, strain CLA4, hits give low values 0.993 | S. cerevisiae deletion strains, locus YNL307C, strain MCK1, hits give low values 0.978 | S. cerevisiae deletion strains, locus YNL322C, strain KRE1 (second series), hits give low values 0.957 | S. cerevisiae deletion strains, locus YNR049C, strain mso1, hits give low values 0.977 | S. cerevisiae deletion strains, locus YNR052C, strain pop2, hits give low values 0.97 | S. cerevisiae deletion strains, locus YOL012C, strain htz1 0.899 | S. cerevisiae deletion strains, locus YOL147C, strain pex11, hits give low values 0.992 | S. cerevisiae deletion strains, locus YOR001W, strain rrp6, hits give low values 1.01 | S. cerevisiae deletion strains, locus YOR061W, strain CKA2, hits give low values 1 | S. cerevisiae deletion strains, locus YOR069W, strain VPS5, hits give low values 1.01 | S. cerevisiae deletion strains, locus YOR070C, strain gyp1, hits give low values 0.979 | S. cerevisiae deletion strains, locus YOR080W, strain dia2, hits give low values 0.977 | S. cerevisiae deletion strains, locus YOR083W, strain WHI5, hits give low values 0.962 | S. cerevisiae deletion strains, locus YOR106W, strain vam3, hits give low values 0.975 | S. cerevisiae deletion strains, locus YOR136W, strain idh2, hits give low values 0.989 | S. cerevisiae deletion strains, locus YOR144C, strain elg1, hits give low values 0.996 | S. cerevisiae deletion strains, locus YOR184W, strain ser1, hits give low values 0.974 | S. cerevisiae deletion strains, locus YOR231W, strain MKK1, hits give low values 0.992 | S. cerevisiae deletion strains, locus YOR265W, strain rbl2, hits give low values 0.986 | S. cerevisiae deletion strains, locus YOR270C, strain vph1, hits give low values 0.944 | S. cerevisiae deletion strains, locus YOR290C, strain snf2, hits give low values 0.948 | S. cerevisiae deletion strains, locus YOR316C, strain cot1, hits give low values 0.996 | S. cerevisiae deletion strains, locus YPL051W, strain arl3, hits give low values 0.985 | S. cerevisiae deletion strains, locus YPL078C, strain atp4, hits give low values 0.97 | S. cerevisiae deletion strains, locus YPL106C, strain sse1, hits give low values 0.969 | S. cerevisiae deletion strains, locus YPL240C, strain hsp82, hits give low values 0.983 | S. cerevisiae deletion strains, locus YPL256C, strain CLN2, hits give low values 0.994 | S. cerevisiae deletion strains, locus YPR119W, strain clb2, hits give low values 1 | S. cerevisiae deletion strains, locus YPR141C, strain kar3, hits give low values 1 | S. cerevisiae deletion strains, locus YPR163C, strain tif3, hits give low values 0.984 | S. cerevisiae deletion strains, locus YPR167C, strain met16, hits give low values 0.983 | S. cerevisiae deletion strains, strain wtn01, hits give low values 0.969 | S. cerevisiae strains, strain wild type, hits give low values 0.981
